The experiment has as its system CDK7. The following applies: concentration: 1 μM, replicates: in singlicate; n = 1.
As to `COc1ccc(Nc2nccc(N3CCC(NC(=O)c4cc5ccccc5s4)C3)n2)cc1` (stereo not drawn) [GSK1379738], the “%Inh” value is 0%. The value for `Cc1ccc(-c2nc(Nc3ccncc3)c3ccccc3n2)s1` [GSK189015] was 0%; that for `Cn1cncc1C(=O)NC1CCN(c2ccnc(Nc3ccc(F)cc3)n2)C1` (stereo not drawn) [GSK1379717] was 0%. The figure for `COc1ccc(Nc2nccc(N3CCC(NC(=O)C(C)c4ccc(Cl)cc4)C3)n2)cc1` (stereo not drawn) [GSK1379735] is 0%; for `COc1nccc(-c2c(-c3ccc(F)cc3)ncn2CCCN2CCOCC2)n1` [SB-282852] it is 27%; for `Cc1ccccc1Cn1ccn2c(=O)cc(N3CCOCC3)nc12` [GSK2269905] it is 0%. Regarding `CS(=O)(=O)CCNCc1nc(-c2ccc3ncnc(Nc4ccc5c(cnn5Cc5ccccc5)c4)c3c2)cs1.Cl.Cl` [GW569716], the “%Inh” value is 0%. The figure for `O=C1NC(=O)C(c2ccc(Cl)cc2)=C1Nc1ccc(O)cc1` [SB-340867] is 0%. On to `Cc1cccc2c(-c3ccncn3)c(-c3ccc(F)cc3)nn12` [GW515532], for which the “%Inh” value is recorded as 0%. Turning to `Cn1cncc1-c1cc2c(Nc3ccc(OCc4ccccc4)cc3)ncnc2cn1` [GW281179], the “%Inh” value was 0%. The figure for `CCn1c(-c2ccccc2)nc2cnccc21` [SB-733416] is 0%.

With `Nc1ncnc2occ(-c3ccc4c(c3)CCN4C(=O)Cc3cc(F)ccc3F)c12` [GSK2645446], the “%Inh” value stood at 0%. The figure for `c1ccc(-c2ccnc3[nH]ccc23)cc1` [SB-693578] is 6%; for `O=C(Nc1n[nH]c2cc(-c3ccsc3)ccc12)C1CC1` [SB-732932] it is 21%; for `COc1ccc(Nc2nccc(NCCNC(=O)Nc3cc(C)ccc3C)n2)cc1` [GSK1379899] it is 0%. The figure for `Cc1ccc(NC(=O)Nc2ccccc2F)cc1-c1ccc(C(=O)Nc2ccncc2)cc1` [GSK1398477] is 0%; for `Cl.Cl.Cl.N#Cc1ccc(CCNc2nccc(-c3cccc(CN4CCNCC4)c3)n2)cc1` [GSK2137462] it is 69%. As for `O=C1NC(=O)C(c2ccc(Cl)cc2)=C1Nc1cccc(Cl)c1` [SB-317651], the “%Inh” value amounted to 16%. On to `Cc1ccccc1-c1cc(-c2c[nH]nc2-c2ccccn2)ccn1` [GW680061], for which the “%Inh” value came out at 0%. Turning to `Fc1ccc(-c2nc3n(c2-c2ccncc2)CCS3)cc1` [GI98581], the “%Inh” value was determined as 0%.

For `CC(C)c1ccc(O)cc1Nc1ccnc2ccc(C(F)(F)F)cc12` [GW482059], the “%Inh” value is given as 0%. For the molecule `CC(=O)c1cccc(NC(=O)NC2CCN(c3ccnc(Nc4ccc(F)cc4)n3)C2)c1` (stereo not drawn) [GSK1379710], the “%Inh” value worked out at 7%. Turning to `Cc1nccc(-c2c(-c3ccc(F)cc3)ncn2CCCN2CCOCC2)n1.Cl` [SB-282975], the “%Inh” value worked out at 27%. The value for `O=C(Nc1n[nH]c2nc(-c3ccco3)c(Br)cc12)C1CCN(Cc2ccccc2)C1.O=C(O)[C@H](O)[C@@H](O)C(=O)O` (stereo not drawn) [SB-742034] was 81%; that for `O=c1cc(N2CCOCC2)nc2n(Cc3cccc(Cl)c3Cl)c3ccccc3n12` [GSK2299009] was 0%. The figure for `Cn1cnc2c(N)ncnc21` [SKF-97623] is 0%. The value for `CNCc1ccc2nc(NC(=O)c3ccc(C(C)(C)C)cc3)cn2c1` was 8%; that for `COc1ccc(CSc2nnc(-c3ccc4nccn4c3)o2)cc1C(F)(F)F` was 13%. With `O=C(Nc1n[nH]c2nc(-c3cccs3)c(Br)cc12)C1CCCC1` [SB-743341], the “%Inh” value is reported as 60%. Consider `Nc1nccc(-c2c(-c3ccc(F)cc3)ncn2C2CCN(Cc3ccccc3)CC2)n1` [SB-219980], for which the “%Inh” value stood at 13%. As to `Cc1ccc(NC(=O)Nc2ccc(Cl)c(C(F)(F)F)c2)cc1-c1ccc(C(=O)Nc2ccncc2)cc1` [GSK1398470], the “%Inh” value is reported as 0%. The value for `COc1ccc(CSc2nnc(-c3ccc4c(c3)CCO4)o2)cc1` was 0%. The value for `NS(=O)(=O)c1cccc(N/C=C2\C(=O)Nc3ccc(S(=O)(=O)Cc4c(Cl)cccc4Cl)cc32)c1` [GSK398099] was 0%. For the molecule `CNc1nc(-c2ccc3c(N)n[nH]c3c2)cc(N2C[C@@H](C(=O)NC3CCCCC3)OC[C@H]2C)n1` [GSK2375584], the “%Inh” value is recorded as 3%. On to `CS(=O)(=O)Cc1ccc(Nc2nccc(-c3c(-c4cccc(NC(=O)C5CCCCC5)c4)nn4ncccc34)n2)cc1` [GSK350559], for which the “%Inh” value is reported as 6%.

For the molecule `COC(=O)c1cccc(NC(=O)NC2CCN(c3ccnc(Nc4ccc(OC)cc4)n3)C2)c1` (stereo not drawn) [GSK1379746], the “%Inh” value worked out at 0%.

Source of the values: publication PMC5540273 (PLoS ONE, 2017).
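Further: KINOMEscan kinase panel screen.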
